Drawing on ChEMBL document CHEMBL1157539, “Thousands of chemical starting points for antimalarial lead identification” (Nature, 2010), this text covers Inhibition for ten molecules.

What all share (assay type): functional
Test [1] relates to Plasmodium falciparum. Briefly: GSK_TCMDC: Inhibition of Plasmodium falciparum 3D7 in whole red blood cells, using parasite LDH activity as an index of growth. Test compounds present at 2uM.
The subject of test [2] is Plasmodium falciparum. Put plainly: GSK_TCMDC: Inhibition of Plasmodium falciparum Dd2 in whole red blood cells, using parasite LDH activity as an index of growth. Test compounds present at 2uM.
The test system of test [3] is HepG2. Put plainly: GSK_TCMDC: Percent inhibition of human HepG2 cell line. Test compounds present at 10uM.

Broadly, the Inhibition is the relative decrease from the control value, in per cent. Low values mean little suppression, high ones strong suppression. As for `CC(C)Cc1ccc(N2CCN(CCCCNC(=O)c3ccc(NC(=O)c4ccc(Cl)c(Cl)c4)cc3)CC2)cc1`, the Inhibition amounted to 94% in test [1], 25% in test [2] and 21% in test [3].
For `O=C(Cc1ccccn1)Nc1cccc(-c2cccc(-c3nc4cc(C(F)(F)F)ccc4[nH]3)c2)c1`, the values for the Inhibition in test [1], in test [2] and in test [3] were 95%, 22% and 26%, respectively.
With `COc1ccc(NC(=O)c2csc(-c3cc(NC(=O)c4ccnc(N5CCCC5)c4)ccc3C)c2)cc1N1CCN(C)CC1.O=C(O)C(F)(F)F`, the Inhibition in test [1] was 100%; in test [2], 80%; in test [3] it was 4%.
Take `COc1ccc(CNCc2ccc(-c3cccc(-c4nc5cc(C(F)(F)F)ccc5[nH]4)c3)cc2)cc1.O=C(O)C(F)(F)F`: the values for the Inhibition in test [1], in test [2] and in test [3] were 100%, 100% and 59%, respectively.
Take `CN1CCCN(Cc2cccc(-c3cccc(NC(=O)c4cccc(C#N)c4)c3)c2)CC1.O=C(O)C(F)(F)F`: the Inhibition in test [1] is recorded as 95%; in test [2] it was 33%; in test [3] it was 18%.
On to `CCOc1c(CNCCCNc2cc(=O)c3ccccc3[nH]2)cc(I)cc1C(C)(C)C.Cl`, for which the Inhibition in test [1] is recorded as 100%; in test [2], 89%; in test [3], 17%.
Regarding `CCOc1ccc2c(=NN=Cc3ccccc3F)cc(C)[nH]c2c1`, the Inhibition in test [1] is recorded as 100%; in test [2] it was 77%; in test [3], 0%.
With `CCCCCCN1CCCN(Cc2ccc(C(=O)Nc3ccc(C(C)C)cc3)cc2)CC1.O=C(O)C(F)(F)F`, the Inhibition in test [1] came to 93%; in test [2] it was 50%; in test [3], 40%.
As for `CCc1n[nH]c(C(=O)NC2CCN(CC3(c4ccc(OC)cc4)CCCCC3)CC2)c1C`, the results for the Inhibition in test [1], in test [2] and in test [3] were 90%, 90% and 2%, respectively.
On to `Cl.Oc1c(Cl)cc(-c2ccccc2)cc1CNC1CCCCC1`, for which the Inhibition in test [1] turned out to be 97%; in test [2], 95%; in test [3], 5%.
